Activity calls are given as the source filed them. No rule for the calls is given here.

This experiment deals with Pantothenate synthetase (Mycobacterium tuberculosis (strain ATCC 25618 / H37Rv)) (UniProt P9WIL5). Nature of the experiment: Recombinant Mtb pantothenate synthetase (PanC) inhibitors, coupled enzyme, confirmatory (AID 375).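 Also: 0% = full reaction with vehicle and 100% = no enzyme background.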 To be noted: coupled enzyme assay; at 10 µM, stronger effect = higher value.
Sequence of Pantothenate synthetase (Mycobacterium tuberculosis (strain ATCC 25618 / H37Rv)) (P9WIL5 whole entry, looked up): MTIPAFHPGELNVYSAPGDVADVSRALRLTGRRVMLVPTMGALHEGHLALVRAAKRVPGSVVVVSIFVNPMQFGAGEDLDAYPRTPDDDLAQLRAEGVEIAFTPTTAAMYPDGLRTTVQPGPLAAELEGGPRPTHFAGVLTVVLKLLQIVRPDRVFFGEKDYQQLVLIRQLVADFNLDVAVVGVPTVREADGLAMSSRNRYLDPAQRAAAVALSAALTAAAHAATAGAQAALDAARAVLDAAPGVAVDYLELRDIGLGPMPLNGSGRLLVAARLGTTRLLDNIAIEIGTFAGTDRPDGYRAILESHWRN
`Cc1ccc(NC(=O)CN(c2ccc3c(c2)OCO3)S(=O)(=O)c2c(C)n[nH]c2C)cc1`: the inhibition – broadly, the drop in the measured response relative to a control, in per cent – was 1% (inactive).
In the case of `O=c1c2[nH]c3ccccc3c2ncn1CCCn1ccnc1` it was 0% (inactive); in that of `CC1CCCCC1NC(=O)CN1CCN(Cc2ccccc2Cl)C1=O` (stereo not given), 0% (inactive).
Turning to `C=COC(=O)CSc1snc(SCC(=O)OC)c1C#N`, the inhibition is 0% (inactive).
To `c1ccc(Cn2ncc3c2ncn2c(-c4ccncc4)nnc32)cc1` belongs 0% (inactive).
To `COc1ccc(C2=Nn3c(nnc3-c3cccnc3)SC2)cc1` belongs 0% (inactive); to `O=C(Cn1nnc2c(cnn2-c2ccc(F)cc2)c1=O)c1ccccc1F`, 1% (inactive); to `CCCCC(=NCCO)C1=C(O)C(C(=O)OC)C(C)(C)CC1=O` (stereo not given), 8% (inactive).
In the case of `CC(=O)Nc1ccn(-c2ccccc2)n1` it was 2% (inactive); in that of `O=C(Cn1nc(Cc2ccncc2)c2ccccc2c1=O)N1CCN(C(=O)c2ccco2)CC1`, 0% (inactive).
With `Cc1c(C#N)c2ccccc2n1CC(=O)N1CCc2ccccc2C1`, the inhibition is 0% (inactive).
In the case of `O=C(CSc1n[nH]c(-c2ccco2)n1)Nc1sc2c(c1C(=O)Nc1ccccc1)CCCC2` it was 0% (inactive); in that of `CC(C)CCN1CC(C(=O)NCc2ccccc2)CC1=O` (stereo not given), 0% (inactive).
In the case of `CCCOc1ccc([C@@H]2C3CN(C(=O)OCC)CC=C3C(C#N)=C(N)C2(C#N)C#N)cc1OC` (stereo not given in full) it was 1% (inactive); in that of `CCN(CC)CCNC(=O)c1cc(Cl)c(N)cc1OC`, 0% (inactive); in that of `Cc1ccc2cccc(SCC(=O)N3CCOCC3)c2n1`, 5% (inactive).
To `COCCCNCC(=O)Nc1ccc(OC(F)(F)F)cc1` belongs 3% (inactive); to `O=C(COC(=O)c1ccccc1C(=O)c1ccccc1)c1ccco1`, 0% (inactive); to `CC(=O)c1ccc(NC(=O)CCc2c(C)nc3ncnn3c2C)cc1`, 4% (inactive).
For `CC(c1ccco1)N(Cc1ccco1)C(=O)Nc1ccccc1` (stereo not given), the inhibition was 0% (inactive).
Take `O=C(c1cccnc1)N1CCN(Cc2ccc3c(c2)OCO3)CC1`: the inhibition was 0% (inactive).
In the case of `CCSc1nc(N)c(C#N)c(-c2ccccc2Cl)c1C#N` it was 6% (inactive).
As for `Cc1nc(C)n(C(C)CC(=O)O)n1` (stereo not given), the inhibition is 0% (inactive).
As to `Cc1nc(NC2=NCN(CCc3ccccc3)CN2)nc2c(C)cccc12`, the inhibition was 0% (inactive).
To `COCCNC(=O)c1c(N)n(CCC2=CCCCC2)c2nc3ccccc3nc12` belongs 0% (inactive); to `Cc1nc2ccc(NC(=O)N3CCOCC3)cc2s1`, 4% (inactive).
On to `Cc1ccn2cc(CCNC(=O)CC(C)(C)C)nc2c1`, for which the inhibition is 0% (inactive).
For the molecule `Cc1ccccc1Cn1nc(C)c(NC(=O)c2noc3c2CCc2ccccc2-3)c1C`, the inhibition is 0% (inactive).
In the case of `O=C(NC1CC1)c1ccc(S(=O)(=O)NCC2CCCCC2)cc1` it was 0% (inactive).
In the case of `CCOC(=O)c1oc2ccccc2c1CSc1nnnn1-c1ccc(OC)cc1` it was 1% (inactive); in that of `CCCCc1ccc(NC(=O)N[C@H](C(=O)O)C(C)C)cc1`, 1% (inactive); in that of `COC(=O)c1ccccc1NC(=O)Cn1c(-c2nonc2N)nc2ccccc21`, 0% (inactive).
`O=C(NCCCN1CCOCC1)c1cc(-c2ccc(O)cc2)on1`: the inhibition is 0% (inactive).
In the case of `Cc1cc(C)c2c(=O)n(CC(=O)NCCCN3CCOCC3)sc2n1` it was 1% (inactive).
To `Cc1cc(C(=O)CSCc2nnc3n(CCC(C)C)c(=O)c4ccccc4n23)c(C)n1C` belongs 8% (inactive); to `COc1ccc(CN(C(=O)c2oc3ccccc3c2C)C2CCS(=O)(=O)C2)cc1` (stereo not given), 0% (inactive); to `CC(C)(C)OC(=O)N1CC(O)CC1C(=O)OCC(=O)c1ccc(Cl)cc1` (stereo not given), 0% (inactive).
In the case of `Cc1nc2ccccc2c2oc(C(=O)N3CCC(N4CCCCC4)CC3)cc12` it was 0% (inactive); in that of `COc1ccc(-c2nnn(CCc3nn[nH]n3)n2)cc1OC`, 0% (inactive).
As for `O=C(COC(=O)C1CC(=O)N(c2ccccc2)C1)c1ccccc1` (stereo not given), the inhibition was 0% (inactive).

The values above are taken from PubChem BioAssay.
